{"source": "PubChem BioAssay AID1565", "about": "(Sanford-Burnham Center for Chemical Genomics, 2009)", "note": "The whole screen tested about 290,000 compounds, of which about 3,200 (1.1%) were called active. The list comes from a sample in which actives are over-represented; it also holds similar structures and randomly drawn compounds. Values without a mark were called inactive. No stated cut-off is given here; in the data, active means inhibition above about 60%; inactive means the rest."}
{"target": "Phosphoethanolamine/phosphocholine phosphatase (Homo sapiens) (UniProt Q8TCT1)", "sequence (Q8TCT1 whole entry, looked up)": "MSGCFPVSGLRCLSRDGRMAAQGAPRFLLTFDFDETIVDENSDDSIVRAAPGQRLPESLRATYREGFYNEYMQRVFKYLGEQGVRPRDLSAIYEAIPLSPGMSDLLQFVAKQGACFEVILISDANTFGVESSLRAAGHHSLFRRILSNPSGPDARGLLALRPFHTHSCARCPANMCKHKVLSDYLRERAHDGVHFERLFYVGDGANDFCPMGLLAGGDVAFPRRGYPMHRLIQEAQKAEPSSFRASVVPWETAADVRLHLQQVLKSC", "test": "PubChem AID 1565", "conditions": "recombinant PHOSPHO1, absorbance phosphatase assay; at 13.3 µM; stronger effect = higher value"}
{"smiles": "CCOc1cc(C(=S)N2CCOCC2)ccc1OS(=O)(=O)c1ccc(Br)cc1", "inhibition": "8.5%"}
{"smiles": "CCn1c(Cc2cccs2)nnc1SCC(=O)c1ccc(C)cc1", "inhibition": "67.3% (active)"}
{"smiles": "Cc1nn(C)cc1CNC(=O)Nc1ccc(Cl)cc1", "inhibition": "8%"}
{"smiles": "CCOC(=O)N1CCN(C(=O)CSc2nnc(-c3c[nH]c4ccccc34)n2CCOC)CC1", "inhibition": "25.5%"}
{"smiles": "Cc1cc(NC(=O)CSc2nnc(Nc3ccccc3F)s2)no1", "inhibition": "-3.4%"}
{"smiles": "CCC(C)c1ccccc1NC(=O)CN(C)CC(=O)Nc1ccccc1SC", "note": "(configuration not stated)", "inhibition": "7%"}
{"smiles": "O=C(Nc1cccc(Cl)c1Cl)c1ccccc1NC(=O)C1CC=CCC1C(=O)O", "note": "(configuration not stated)", "inhibition": "12.3%"}
{"smiles": "COC(=O)C1=C(C)NC(=O)/C1=C/c1ccc(CNS(=O)(=O)c2ccc(C)cc2)o1", "inhibition": "41.2%"}
{"smiles": "Cc1sc2ncn(CC(=O)NCCCC(=O)N3CCN(c4ccccc4F)CC3)c(=O)c2c1C", "inhibition": "2.2%"}
{"smiles": "Cc1ccc(C)c(NC(=S)NNC(=S)Nc2ccc(C(C)C)cc2)c1", "inhibition": "-6.1%"}
{"smiles": "CN(C)c1cccc(C(=O)N2CCC(n3nccc3NC(=O)C3CCOC3)CC2)c1", "note": "(configuration not stated)", "inhibition": "27.6%"}
{"smiles": "O=C(c1ccc(CS(=O)(=O)c2ccccc2)o1)N1CCN(c2ccccc2)CC1", "inhibition": "2.1%"}
{"smiles": "Cc1ccc(N2C(=O)CC(Sc3ncn[nH]3)C2=O)cc1", "note": "(configuration not stated)", "inhibition": "105% (active)"}
{"smiles": "CCN(c1cccc(C)c1)S(=O)(=O)c1ccc(-c2coc(C)n2)cc1", "inhibition": "-0.1%"}
{"smiles": "CCOc1ccc(/C=C2\\SC(=S)N(NC(=O)c3ccncc3)C2=O)cc1OC", "inhibition": "23.7%"}
{"smiles": "Cc1ccc(-n2c(-c3ccc(Cl)cc3)n[nH]c2=S)cc1", "inhibition": "-46.5%"}
{"smiles": "O=C(O)c1ccccc1CSc1nc2ccccc2s1", "inhibition": "-3.9%"}
{"smiles": "C/C(CC(=O)NCc1ccc(Cl)cc1)=N\\NC(=O)COc1ccc(C)cc1Br", "inhibition": "41.6%"}
{"smiles": "Cc1ccc(NC(=O)C2CC2c2ccccc2)cc1", "note": "(configuration not stated)", "inhibition": "39.5%"}
{"smiles": "O=C(COc1ccc(Cl)cc1Cl)N/N=C/c1ccccn1", "inhibition": "61% (active)"}
{"smiles": "O=Cc1c(NCCc2cccc(F)c2)c2ccccc2[nH]c1=O", "inhibition": "19.2%"}
{"smiles": "CCc1ccc(NC2Nc3cc(C)nn3S2)cc1", "note": "(configuration not stated)", "inhibition": "-1%"}
{"smiles": "Cc1ccc(N(CC(=O)NCC2CCCO2)C(=O)CNS(=O)(=O)c2ccc(Cl)cc2)cc1", "note": "(configuration not stated)", "inhibition": "32.5%"}
{"smiles": "Cc1cc(NC(=O)CSc2nc3cc(Cl)ccc3c(=O)n2Cc2ccco2)no1", "inhibition": "12.3%"}
{"smiles": "CCCc1cc(-c2n[nH]c(=S)n2Cc2ccccc2)cs1", "inhibition": "82.7% (active)"}
{"smiles": "CC1CCCCC1NC(=O)/C(C#N)=C/C=C/c1ccccc1[N+](=O)[O-]", "note": "(configuration not stated)", "inhibition": "-11.2%"}
{"smiles": "c1ccc(Cc2nn3c(Cn4cnc5ccccc54)nnc3s2)cc1", "inhibition": "45.1%"}
{"smiles": "Cc1nnc(SCC(=O)NNC(=O)c2ccc(Cl)cc2)n1CC1CCCO1", "note": "(configuration not stated)", "inhibition": "14.8%"}
{"smiles": "Cc1cccc(NC(=O)c2sc3nc(N4CCOCC4)c4c(c3c2N)CCCC4)c1", "inhibition": "21.8%"}
{"smiles": "Cn1c(SCC(=O)N2CCCC2)nnc1-c1cccs1", "inhibition": "67.9% (active)"}
{"smiles": "O=C1C(=O)N(CCN2CCOCC2)C(c2cccc(Cl)c2)/C1=C(/O)c1ccc2c(c1)OCO2", "note": "(configuration not stated)", "inhibition": "24%"}
{"smiles": "CC1(C)Oc2ccc3ccc(=O)oc3c2/C(=N/O)C1=O", "inhibition": "50.4%"}
{"smiles": "CSc1ccc(S(=O)(=O)N2CCC(C(=O)NCCc3ccccc3)CC2)cc1", "inhibition": "13.8%"}
{"smiles": "COC(=O)[C@@H]1CC(O)CN1C(=O)C12CC3CC(CC(C3)C1)C2", "note": "(some centres not stated)", "inhibition": "24.2%"}
{"smiles": "CC(C)CCOc1ccc(C(=O)C[N+]2(C)CCOCC2)cc1", "inhibition": "90.6% (active)"}
{"smiles": "COc1ccc(-n2c(C)cc(C(=O)CSc3nnc(-c4cccs4)o3)c2C)cc1", "inhibition": "85.5% (active)"}
{"smiles": "CCn1c(SCCC(C)C)nnc1-c1c[nH]c2ccccc12", "inhibition": "0.7%"}
{"smiles": "Cc1ccc(-n2c(N)c(C(=O)N3CCOCC3)sc2=S)c(C)c1", "inhibition": "87.8% (active)"}
{"smiles": "O=c1c(-c2ccccc2Cl)c[nH]n1-c1ccccc1", "inhibition": "31.3%"}
{"smiles": "CC(C)(CNC(=O)c1ccc(Cl)c(S(=O)(=O)N2CCc3ccccc3C2)c1)N1CCOCC1", "inhibition": "38.5%"}
{"smiles": "Cc1cc(S(=O)(=O)NCc2ccccn2)c(Cl)cc1Cl", "inhibition": "29.5%"}
{"smiles": "Cc1nn(C(C)C(=O)NCCC2=CCCCC2)c(=O)c2nn(-c3ccccc3)c(C)c12", "note": "(configuration not stated)", "inhibition": "54.1%"}
{"smiles": "O=C(NCc1ccc(Cl)cc1)c1cc2c(nc3sccn32)s1", "inhibition": "66.1% (active)"}
{"smiles": "CC(C)c1ccc(S(=O)(=O)N2CCN(C(=O)c3ccc(N4CCCC4)c([N+](=O)[O-])c3)CC2)cc1", "inhibition": "14.7%"}
{"smiles": "O=C(Nc1ccncc1)c1ccc([N+](=O)[O-])cc1Cl", "inhibition": "15.6%"}
{"smiles": "CCOc1ccc(OCCSc2nc3ccccc3n2CC(=O)O)cc1", "inhibition": "13.8%"}
{"smiles": "Clc1cccc(N=C2NN=C(c3ccc4c(c3)OCCO4)CS2)c1", "inhibition": "78% (active)"}
{"smiles": "CCOc1ccc(S(=O)(=O)Nc2ccc(S(=O)(=O)Nc3cc(OC)ccc3OC)cc2)cc1", "inhibition": "-2.6%"}
{"smiles": "CCOc1ccc(NC(=O)CCCCCN2C(=O)[C@@H]3Cc4ccccc4CN3C2=O)cc1", "inhibition": "6.8%"}
{"smiles": "O=C(Nc1cn(-c2ccccc2)nc1-c1ccccc1)c1ccccc1", "inhibition": "-2.5%"}
{"smiles": "CC(=O)Nc1cccc(/C(C)=N/NC(=O)c2ccccc2Cl)c1", "inhibition": "16.2%"}
{"smiles": "COc1ccc(N(CC(=O)N2CCOCC2)S(=O)(=O)c2ccccc2)cc1Cl", "inhibition": "12.6%"}
{"smiles": "COc1cc(C(=S)N2CCOCC2)ccc1O", "inhibition": "3.5%"}
{"smiles": "O=C(Nc1ccc(C(=O)NCc2ccccc2Cl)cc1)C1=CSCCO1", "inhibition": "37.5%"}
{"smiles": "Cc1nn(CC(=O)NCCc2ccccc2)c(=O)c2cc3occc3n12", "inhibition": "-36.2%"}
{"smiles": "CC(=O)OCc1cc2cc(C)ccc2[nH]c1=O", "inhibition": "-4.1%"}
{"smiles": "CCc1cccc(C)c1NC(=O)CSc1nnc(-c2ccco2)n1N", "inhibition": "22.6%"}
{"smiles": "CCNC(=O)Nc1ccc(S(=O)(=O)Nc2cnc(C)nc2C)cc1", "inhibition": "22%"}
{"smiles": "CCOC(=O)N1CCN(CCC(=O)Nc2ccccc2)CC1", "inhibition": "44.4%"}
{"smiles": "COc1cc2c(cc1OC)C(/C=C/c1ccco1)=NCC2", "inhibition": "5.3%"}
{"smiles": "Cn1cc(Cl)c(C(=O)NNC(=S)Nc2cccc(Cl)c2)n1", "inhibition": "-35.3%"}
{"smiles": "CCN(CC)c1ccc(NC(=O)c2ccc(Cl)nc2)cc1", "inhibition": "74.3% (active)"}
{"smiles": "O=C(CSc1cccc2cccnc12)N/N=C/c1cccnc1", "inhibition": "-11.2%"}
{"smiles": "Cc1ccc(NC(=O)CN2C(=O)NC(C)(c3ccc(Cl)cc3)C2=O)c(Br)c1", "note": "(configuration not stated)", "inhibition": "27.9%"}
{"smiles": "Cc1ccc(C(=O)Nc2nnc(-c3cccs3)s2)cc1C", "inhibition": "60.1% (active)"}
{"smiles": "CCc1ccc(NC(=O)CSc2nnc(-c3cnccn3)n2Cc2ccco2)cc1", "inhibition": "1.3%"}
{"smiles": "CCCc1ccc(OCC(=O)NNC(=S)NC(=O)c2ccco2)cc1", "inhibition": "96.9% (active)"}
{"smiles": "COc1cccc(/C=N/Nc2ncc(C(F)(F)F)cc2Cl)c1O", "inhibition": "-8.9%"}
{"smiles": "CCn1cc(/C=C(\\NC(=O)c2cc(OC)c(OC)c(OC)c2)C(=O)N2CCN(C)CC2)c2ccccc21", "inhibition": "49.6%"}
{"smiles": "NC(=O)c1c(NC(=O)CSc2nc(N)cc(=O)[nH]2)sc2c1CCCC2", "inhibition": "12.9%"}
{"smiles": "O=S(=O)(Nc1ccc2[nH]ncc2c1)c1ccccc1Cl", "inhibition": "-129%"}
{"smiles": "CCOCCCN(C)C1CCN(C(=O)c2oc3ccccc3c2NC(=O)Cc2cccc([N+](=O)[O-])c2)CC1", "inhibition": "16.9%"}
{"smiles": "COc1ccc(OC)c(NC(=O)C2CCCN2S(=O)(=O)c2cccc3nsnc23)c1", "note": "(configuration not stated)", "inhibition": "20.7%"}
{"smiles": "COc1cc2[nH]c(=S)n(Cc3ccc(C)o3)c(=O)c2cc1OC", "inhibition": "69.6% (active)"}
{"smiles": "NC(=S)c1ccc(C(N)=S)o1", "inhibition": "95.9% (active)"}
{"smiles": "O=C(CSc1nnc(-c2cccs2)n1-c1ccccc1)NCc1ccco1", "inhibition": "14.6%"}
{"smiles": "COC(=O)c1ccccc1SC1CC(=O)N(c2cccc(C)c2)C1=O", "note": "(configuration not stated)", "inhibition": "-11.7%"}
{"smiles": "COc1ccc(C(=O)C2CCCN(C(=O)c3ccc(OC)o3)C2)c(C)c1", "note": "(configuration not stated)", "inhibition": "-0.6%"}
{"smiles": "COc1ccccc1C(=O)N1C(CC(=O)Nc2ccccc2C)C(=O)NC2CCCCC21", "note": "(configuration not stated)", "inhibition": "17.1%"}
{"smiles": "CC(C)C(C(=O)NCc1ccco1)N(CC1CCCO1)C(=O)CNS(=O)(=O)c1ccc(F)cc1", "note": "(configuration not stated)", "inhibition": "46.2%"}
{"smiles": "Cc1ccc(NC(=O)CSc2nnc(-c3cnccn3)n2Cc2ccco2)cc1C", "inhibition": "-3.2%"}
{"smiles": "CCC(C(=O)OC)n1cnc2c(oc3ccccc32)c1=O", "note": "(configuration not stated)", "inhibition": "1%"}
{"smiles": "CCCCC(=O)Nc1nc(C)c(-c2csc(Nc3ccc(Cl)cc3)n2)s1", "inhibition": "28.7%"}
{"smiles": "Cc1ccc(C)c(S(=O)(=O)Nc2cccc(-n3cnnn3)c2)c1", "inhibition": "34.8%"}
{"smiles": "O=S(=O)(NCc1ccccc1)c1ccc(S(=O)(=O)N2CCCC2)cc1", "inhibition": "3.4%"}
{"smiles": "O=C(Nc1cccc(NC(=O)N2CCN(c3ccccc3)CC2)c1)N1CCN(c2ccccc2)CC1", "inhibition": "12.4%"}
{"smiles": "Cc1ccc(C2Nc3cccc4cccc(c34)N2)cc1", "inhibition": "13.8%"}
{"smiles": "COc1ccccc1-c1cnn2c(N3CCOCC3)cc(C)nc12", "inhibition": "38.1%"}
{"smiles": "C=CCn1c(SCc2ccc(Cl)c(Cl)c2)nnc1C(CO)NC(=O)c1ccc(OC)cc1", "note": "(configuration not stated)", "inhibition": "-16.9%"}
{"smiles": "CC(=O)N[C@@H](C)C(=O)N1CCC(n2nccc2NC(=O)CCCc2ccccc2)CC1", "inhibition": "61.6% (active)"}
{"smiles": "CCCc1nc(-c2cc3cc(C)ccc3[nH]c2=O)no1", "inhibition": "76.8% (active)"}
{"smiles": "O=C(COC(=O)/C=C/c1cccs1)NC1CCCCC1", "inhibition": "51%"}
{"smiles": "Cc1cc(OCc2cc(C(=O)NCc3cc(C(C)C)no3)no2)cc(C)c1Cl", "inhibition": "22.6%"}
{"smiles": "COc1cc(OC)c(C2=NOC(C(=O)Nc3c(C)n(C)n(-c4ccccc4)c3=O)C2)cc1Cl", "note": "(configuration not stated)", "inhibition": "64.2% (active)"}
{"smiles": "COc1cc(-c2n[nH]c(=S)n2Cc2ccccc2)cc(OC)c1OC", "inhibition": "-91.1%"}
{"smiles": "Cc1cccc(C(=O)N2CCCN(C(=O)c3cccc(C)c3)CC2)c1", "inhibition": "8.5%"}
{"smiles": "Cc1ccc(OCc2n[nH]c(=S)n2-c2ccccc2)cc1", "inhibition": "60.9% (active)"}
{"smiles": "Cc1nonc1NC(=O)c1oc2ccccc2c1C", "inhibition": "24%"}
{"smiles": "CC(NC(=O)c1ccccc1C(=O)O)c1ccc(-n2ccnc2)cc1", "note": "(configuration not stated)", "inhibition": "8.3%"}
{"smiles": "Cn1nccc1NS(=O)(=O)c1ccc(F)cc1", "inhibition": "69.9% (active)"}
{"smiles": "COC(=O)C1CCCCN1C(=O)c1ccc(OC2CCN(C(C)=O)CC2)c(OC)c1", "note": "(configuration not stated)", "inhibition": "57.6%"}
{"smiles": "O=C(NCc1ccc(Cl)cc1)NCc1ccc(Cl)cc1", "inhibition": "42.1%"}
